Data published in the supplement of paper PMC6953052.
Where “and” joins values, the source holds several entries; their conditions need not be identical. Equal values may be shown once. ± gives the standard deviation of the averaged measurements. The full ranking holds about 1,700 compounds; the median of “fraction of GFP-LC3-positive cells (≥5 vesicles/cell)” is about 0.058, and the highest 2% start at about 0.59. Many of the other results were omitted from the sample, so the highest values are more common in it than they were.

Each molecule was assayed on CbCln3 +/+ GFP-LC3 cerebellar neuronal cells (assay: fraction of GFP-LC3-positive cells (≥5 vesicles/cell); higher = more autophagosome accumulation).
How it was run: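 Wild-type or mutant CbCln3 cerebellar cells stably expressing GFP-LC3 (2 × 10^3/well, 384-well) received ~50 nL compound in DMSO by pin transfer, in duplicate, for 24 h at 33 °C. Hoechst 33342 and LysoTracker Red were added for the final 30 min before 3.2% PFA fixation and 10× imaging of three fields per well. CellProfiler counted GFP-LC3 vesicles per cell. The value is the fraction of cells with 5 or more vesicles, averaged over duplicates, with out-of-focus images excluded.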

Point of comparison: `CCCC[C@@H](C=O)NC(=O)[C@H](CC(C)C)NC(=O)OCc1ccccc1`, “fraction of GFP-LC3-positive cells” value 0.088. Against it:
- CCCCC/C=C\C/C=C\C/C=C\C=C\[C@@H](O)CCCC(=O)O — lower, 0.0555 ± 0.014
- Oc1cc2c(cc1O)CN(C(=S)NCCc1ccc(Cl)cc1)CCC2 [capsazepine] — higher, 0.197
- O=C(Nc1ccccc1)c1cc([N+](=O)[O-])ccc1Cl — lower, 0.0781
- CCC(=O)[C@@]1(C)[C@H](C)C[C@H]2[C@@H]3CCC4=CC(=O)C=C[C@]4(C)[C@H]3[C@@H](O)C[C@@]21C [Rimexolone] — lower, 0.0676
- CCCCNc1cc(C(=O)O)cc(S(N)(=O)=O)c1Oc1ccccc1 [Bumetanide] — lower, 0.0472
- C[C@@H](O)[C@H]1C(=O)N2C(C(=O)O)=C(SCCNC=N)C[C@H]12 [Imipenem] — lower, 0.032
- CCCCCN(CCCCC)C(=O)C(CCC(=O)[O-])NC(=O)c1ccc(Cl)c(Cl)c1.[Na+] (configuration not stated) [Lorglumide sodium salt] — lower, 0.0541
- Cc1[nH]c(=O)c(C#N)cc1-c1ccncc1 [Milrinone] — lower, 0.0445
- CC(N/C(=N/C#N)Nc1ccncc1)C(C)(C)C (configuration not stated) [Pinacidil] — lower, 0.0667
- CCCCC[C@H](O)CC(=O)CCc1ccc(O)c(OC)c1 — lower, 0.0534
- CN1CCN2c3ccccc3Cc3ccccc3C2C1.Cl (configuration not stated) [Mianserine hydrochloride] — lower, 0.0536
- CC(C)C[C@@H](C=O)NC(=O)[C@H](CC(C)C)NC(=O)[C@H](CC(C)C)NC(=O)OCc1ccccc1 — higher, 0.736 ± 0.077
- CC(C)C[C@@H](C=O)NC(=O)[C@H](CC(C)C)NC(=O)OCc1ccccc1 — higher, 0.0921
- CCCC[C@@H](C=O)NC(=O)[C@H](CC(C)C)NC(=O)OCc1ccccc1 [calpeptin] — lower, 0.0616
- CC/C(=C(/CC)c1ccc(O)cc1)c1ccc(O)cc1 [Diethylstilbestrol] — lower, 0.0323
- O=C(O)/C=C/c1ccc(O)c(O)c1 [Caffeic acid] — lower, 0.0546
- O=C(/C=C/c1ccc(O)c(O)c1)OCCc1ccccc1 — higher, 0.624
- O=C(/C=C/c1ccc(O)c(O)c1)O[C@@H]1C[C@](O)(C(=O)O)C[C@@H](O)[C@H]1O [Chlorogenic acid] — lower, 0.0755
- FC(F)(F)c1ccccc1-n1ccnc1 — lower, 0.0512
- O=C(O)CCc1nc(-c2ccccc2)c(-c2ccccc2)o1 [Oxaprozin] — lower, 0.047
- COc1ccc2c(c1)C(=O)N(CCc1ccc(S(=O)(=O)NC(=O)NC3CCCCC3)cc1)C(=O)C2(C)C [Gliquidone] — lower, 0.0709
- CC(C(=O)[O-])c1cccc(Oc2ccccc2)c1.CC(C(=O)[O-])c1cccc(Oc2ccccc2)c1.CC(C(=O)[O-])c1cccc(Oc2ccccc2)c1.O.O.[Ca+2] (configuration not stated) [Fenoprofen calcium salt dihydrate] — lower, 0.0249
- C[N+](C)(CCOc1ccccc1)Cc1ccccc1.O=C([O-])c1cc2ccccc2cc1O [Bephenium hydroxynaphthoate] — lower, 0.0458
- CCCCCCCC/C=C\CCCCCCCC(N)=O — lower, 0.0449
- Cl.Clc1ccc(Cn2c(CN3CCCC3)nc3ccccc32)cc1 [Clemizole hydrochloride] — lower, 0.063
- CCN(CC)CCOc1ccc(/C(=C(/Cl)c2ccccc2)c2ccccc2)cc1.O=C(O)CC(O)(CC(=O)O)C(=O)O [Clomiphene citrate (Z,E)] — lower, 0.0397
- CCOc1ccc(Cc2nccc3cc(OCC)c(OCC)cc23)cc1OCC.Cl [Ethaverine hydrochloride] — lower, 0.0346
- NCCc1c[nH]cn1 — lower, 0.0411
- CCOC1O[C@H]([C@@H](COCc2ccccc2)OCc2ccccc2)[C@H](OCc2ccccc2)[C@H]1O (some centres not stated) [Tribenoside] — higher, 0.102
- CCOC(=O)C1=C[C@]2(CC)CCCN3CCc4c(n1c1ccccc41)[C@@H]32 [Vinpocetine] — lower, 0.0378
- O=C(O)c1ccc(C2=C3C=CC4=[N]3->[Mn+3]35<-[N]6=C(C=CC6=C(c6ccc(C(=O)O)cc6)c6ccc2[n]63)C(c2ccc(C(=O)O)cc2)=c2ccc([n]25)=C4c2ccc(C(=O)O)cc2)cc1.[Cl-] (configuration not stated) — lower, 0.0485
- COC(=O)Nc1nc2cc(SC(C)C)ccc2[nH]1 [Methiazole] — higher, 0.499
- CCCCCCCCCCCCCCCC(=O)NCCc1ccc(O)c(O)c1 [Palmitoyl dopamine] — lower, 0.0673
- CCCSc1ccc2[nH]c(NC(=O)OC)nc2c1 [Albendazole] — higher, 0.548
- COC(=O)Nc1nc2cc(C(=O)c3cccs3)ccc2[nH]1 [nocodazole] — higher, 0.681
- COC(=O)Nc1nc2cc(C(=O)c3ccccc3)ccc2[nH]1 [Mebendazole] — higher, 0.619
- COC(=O)Nc1nc2cc(C(=O)c3cccs3)ccc2[nH]1 [Nocodazole] — higher, 0.627
- CC(C(=O)O)c1ccc(C(=O)c2cccs2)cc1 (configuration not stated) [Suprofen] — lower, 0.0679
- CCCCc1ccc2[nH]c(NC(=O)OC)nc2c1 [Parbendazole] — higher, 0.609
- COC(=O)Nc1nc2cc(Sc3ccccc3)ccc2[nH]1 [Fenbendazole] — higher, 0.24

For `Cc1ccc(NC(=O)c2cccc(N(C)C)c2)cc1NC(=O)c1ccc(O)cc1`, the “fraction of GFP-LC3-positive cells” value was 0.0842 and 0.161.
